# AHR activator: human AHR activation; P35869; AHR-responsive luciferase reporter cells, luminescence; activation, % at 5 µM; actives 2.5% (n = 320,000); AID 2796; in the data active means activation above about 47%;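 further: 0% = vehicle wells and 100% = reference agonist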
# sPLA2-III inh: Blocks human group III sPLA2 activity; QFRET BODIPY PC-A2 liposome hydrolysis, fluorescence; actives 0.56% (n = 370,000); AID 743126; Q9NZ20; inhibition, % at 12.2 µM;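 active means inhibition above mean plus 3 SD of compounds lying within the high and low control bounds, cut at about 19% in these data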;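 further: 0% = median of test compound wells and 100% = no enzyme DMSO wells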
# PLCb3 inh: PLC-beta3 (human) inhibition, primary screen | actives 0.18% (n = 370,000) | inhibition, % at 12.2 µM | Purified PLC-beta3, fluorogenic substrate, fluorescence | Q01970;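 further: 0% = median of compound wells on plate and 100% = full blocker control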
# HIF act: HIF pathway transcriptional activation. U2OS HRE-luciferase reporter, luminescence; normalized: DMSO 0%, desferrioxamine 100%. activation, % at 7.5 µM (by protocol). actives 0.32% (n = 300,000);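 active means mean activation of at least 10% of the iron chelator positive control signal, with at least half of replicates also reaching 10%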
# PLC-gamma1 inh: blocks human PLC-gamma1 enzyme activity | actives 0.84% (n = 370,000) | AID 720700 | inhibition, % at 12.2 µM | purified PLC-gamma1, fluorogenic substrate, fluorescence | P19174; in the data active means inhibition above about 9.5%
# Yeast superoxide: yeast age-related superoxide inhibition as caloric restriction mimetic | superoxide response (% of plate mean), % at 10 µM | S. cerevisiae aged cells, superoxide DHE fluorescence; hits give low values | actives 0.18% (n = 330,000);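 active means superoxide response under a set limit, about three screen SD below normal, cut at about 65% in these data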;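 further: yeast aged for seven days with compound at 30 °C before DHE staining; 100% = average MFI of all compound-treated wells on the plate with controls excluded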
# PLCgamma1 ctr: counter-screen for PLC-beta3 inhibitors: inhibitors of human PLC-gamma1; inhibition, % at 12.3 µM; actives 3.1% (n = 3,300); shares compounds with PLC-gamma1 inh; AID 743258; purified PLC-gamma1, fluorogenic substrate, fluorescence; in the data active means inhibition above about 9.5%
# PLCbeta3 conf: human PLC-beta3 inhibition, confirmation; purified PLC-beta3, fluorogenic substrate fluorescence; shares compounds with PLC-gamma1 inh; actives 1% (n = 3,300); inhibition, % at 12.3 µM
# Numbers without * were called inactive; i = inactive; nt = not tested or not shown. Only some compounds are listed: those with a hit (about 3.9% of all), similar ones and a draw of the others. Unless noted, no stated cut-off is given here; in the data, active means inhibition above about 11%; inactive means the rest.
SMILES,AHR activator,sPLA2-III inh,PLCb3 inh,HIF act,PLC-gamma1 inh,Yeast superoxide,PLCgamma1 ctr,PLCbeta3 conf
c1cc2c3c(cccc3c1)NC1(CCCCCC1)N2,16,15,-23,-1,-14,111,nt,nt
CC(=O)Nc1cccc(-c2ccnc3c2CC(C)(C(=O)Nc2cccc(OC(F)(F)F)c2)O3)c1 (stereo not given),nt,-12,3,nt,2,nt,nt,nt
CCN1C(=O)/C(=C2\SC(=S)N(c3c(C)n(C)n(-c4ccccc4)c3=O)C2=O)c2ccccc21,1,7,11*,0,7,112,-1,-1
CCN(CC)c1ccc(NC(=O)CSc2nnc(SCc3ccc(Cl)cc3)s2)cc1,nt,13,-8,nt,-1,nt,nt,nt
COc1ccc(S(=O)(=O)N2CCOCC2)cc1NC(=O)Cc1coc2cc(C)c(C)cc12,-2,-7,-22,0,-14,114,nt,nt
O=C(Cc1cccs1)NCc1ccc2c(c1)OCO2,1,6,-1,2,0,89,nt,nt
CC(C)CN(CC(C)C)C(=O)Nc1ccccc1F,32,4,6,0,6,98,nt,nt
O=C(O/N=C(\c1ccccc1)c1ccncc1)c1ccccc1Cl,2,-4,0,0,-1,112,nt,nt
COc1ccc(OC)c(NC(=O)COC(=O)C2CCCCC2)c1,2,-6,12*,nt,10*,102,-2,1
CC1CCc2c(nc3sc4c(c3c2N)CCCC4)C1 (stereo not given),16,-1,-6,2,-4,81,nt,nt
O=C(c1ccccc1)N1CCN(C2CCCCCC2)CC1,-1,5,4,0,14*,84,-2,2
Nc1ccc(-c2nc3ccc(N)cc3[nH]2)cc1,8,3,i,-1,i,84,nt,nt
CCCC[C@H]1C2CC(OC(=O)Nc3ccc(F)cc3)C(C2)[C@H]2CCCCN21 (stereo not given in full),nt,0,0,nt,0,nt,nt,nt
Clc1ccc(/C=N/N2CCN(Cc3ccccc3)CC2)cc1,-6,9,-3,1,4,110,nt,nt
CC(C)(C)c1cc[n+](/C(C(=S)Nc2ccccc2F)=C(/[O-])c2ccc3c(c2)OCCO3)cc1,8,10,-21,4,-6,88,nt,nt
Nc1ncc(S(=O)(=O)c2ccc([N+](=O)[O-])cc2)s1,nt,3,6,nt,2,nt,nt,nt
CCCCNC(=S)NNC(=O)c1csc(C)c1,0,17,23*,0,3,95,-5,16*
Cc1ccc(NS(=O)(=O)c2ccc(NC(=O)CSc3ccc(Cl)cc3)cc2)c(C)c1,1,-22,7,0,13*,100,-5,-5
COc1cccc(/C=N/NC(=O)c2c(-c3ccccc3)noc2C)c1O,4,-8,-63,1,-67,80,nt,nt
COc1cc(NS(=O)(=O)c2ccc(NC(=O)NC3CCCCC3)cc2)nc(OC)n1,1,-18,3,0,10*,120,-5,0
O=C(C[C@H]1C/C=C\CC[C@@H](Cc2ccc(F)cc2)C(=O)O[C@@H](c2ccccc2)CNC1=O)N[C@H](CO)Cc1ccccc1,0,-6,8,nt,11*,94,1,-1
O=C1NC(=O)/C(=C\c2ccc(Br)o2)S1,0,2,-25,1,15*,99,-13,-16
CCC(C#Cc1ccccc1)NCc1ccc(OC)cc1OC (stereo not given),nt,-4,6,nt,7,nt,nt,nt
Cc1ccc(NC(=O)[C@@H](Cc2ccccc2)NC(=O)[C@H]2O[C@@H](n3ccc(=O)[nH]c3=O)[C@H](O)[C@@H]2O)cc1C,nt,-8,2,nt,2,nt,nt,nt
COc1cccc(N(C)C(=O)[C@@H](C)[C@@H](O)c2ccc(C(C)=O)cc2)c1,nt,1,4,nt,1,nt,nt,nt
SMILES,AHR activator,sPLA2-III inh,PLCb3 inh,HIF act,PLC-gamma1 inh,Yeast superoxide,PLCgamma1 ctr,PLCbeta3 conf
COc1ccc2c3c([nH]c2c1)C1=NCC[C@]12c1ccccc1N=CN2CC3,nt,9,-2,nt,-2,nt,nt,nt
CN1CCN(S(=O)(=O)c2cccc(C(=O)Oc3cccc(Br)c3)c2)CC1,2,-1,-5,0,0,133,nt,nt
CCOC(=O)c1c(C)[nH]c(C(=O)COC(=O)c2oc3ccccc3c2C)c1C,3,8,4,-1,10*,109,-5,-4
O=C(NCCN1CCOCC1)Nc1ccc(Cl)cc1,3,-4,-1,1,12*,106,-3,1
COC(=O)[C@]1(C#N)CC(=O)N(Cc2ccc(Cl)cc2)[C@@H]1c1ccc(OC)cc1,nt,-7,-1,nt,2,nt,nt,nt
Cc1oc(-c2cc(F)ccc2F)nc1CN(C)Cc1ccc2nccnc2c1,2,-2,-3,-1,-3,95,nt,nt
O=C(O)CSc1nnc(COc2ccc([N+](=O)[O-])cc2)n1-c1ccccc1,1,0,-3,0,-2,96,nt,nt
CS(=O)(=O)N(Cc1ccc(C(=O)NC2CCCC2)cc1)c1ccccc1,1,7,1,0,13*,97,-6,-14
O=C(Cn1c(=O)oc2ccccc21)Nc1ccc(Cl)cc1,0,-7,-1,0,11*,98,-3,4
Cc1ccccc1-n1c(Cn2c(=O)sc3ccccc32)nnc1SCC(N)=O,1,-3,5,0,1,105,nt,nt
COc1ccc(N(C(=O)COc2ccccc2)C2C=CS(=O)(=O)C2)c(OC)c1 (stereo not given),0,3,5,-1,14*,87,-5,-2
Cc1nn(-c2cc(C(F)(F)F)ccn2)c(=O)o1,1,4,-2,0,1,88,nt,nt
Cc1ccc(-c2cc(C#N)c3n(c2=O)CCC3)cc1,nt,18,-15,nt,-13,nt,nt,nt
CSCCNC(=O)Nc1c(-c2c(Cl)cccc2Cl)noc1C,1,11,6,0,12*,86,-1,-2
C#CCN1CC(N(C)CCOC(=O)CCCc2ccccc2)CS1(=O)=O (stereo not given),nt,-3,1,nt,0,nt,nt,nt
COc1ccc(OC)c(NC(=O)NCCc2c[nH]c3ccccc23)c1,nt,-60,-1,-3,12*,105,-6,-4
C#CCN1C(=O)[C@]2(NCCc3c2[nH]c2ccc(OC)cc32)c2ccccc21,nt,1,-1,nt,-2,nt,nt,nt
Cc1csc(NC(=O)CSc2nnc(-c3ccc(Cl)cc3)n2N)n1,3,-8,-6,0,10*,103,-3,1

# Source: PubChem BioAssay (several laboratories)
